Experimental data published in PubChem BioAssay.
Calls of active or inactive are those of the source.

Test: plasmodial surface anion channel blockers, osmotic lysis – cell-based, P. falciparum Indochina, OD700, 18 h, primary screen (AID 1157)
Conditions: P. falciparum Indochina infected erythrocytes, osmotic lysis OD700, 18 h; higher = more signal, called active from +8 up or from −8 down

z-score, inactive:
CC(c1ccccc1)C(O)C1C=CC2C(=O)N(C)C(=O)C2N1Nc1ccccc1 (stereo not given) 0.999
Cc1ccc(N2C(=O)c3ccccc3[C@@H](C(=O)NCCCN(C)C)[C@@H]2c2ccc(CO)cc2)nc1 0.304
CCCCC(CC)C(O)C1C=CC2C(=O)N(C)C(=O)C2N1Nc1ccccc1 (stereo not given) 0.827
C=CCNC(=O)[C@@H]1[C@H]2C(=O)O[C@H](c3ccccc3)[C@H](c3ccccc3)N2[C@H](c2ccc(O)cc2)[C@@]12C(=O)N(C(=O)OCCOC)c1ccc(C#CC3=CCCCC3)cc12 0.313
NCCCCCCNC(=O)[C@@H]1C[C@@H]2C(=O)N[C@@H](CCCCN)C(=O)N2[C@@H]1c1ccc(O)cc1 -1.85
Cc1ccc(C(C)CC(O)C2C=CC3C(=O)N(c4ccccc4)C(=O)C3N2Nc2ccccc2)o1 (stereo not given) -0.374
COCCOC(=O)N1C(=O)[C@@]2(c3cc(C#CC4(O)CCCCCC4)ccc31)[C@H](C(=O)N1CCc3cc(OC)c(OC)cc3C1)[C@H]1C(=O)O[C@H](c3ccccc3)[C@H](c3ccccc3)N1[C@@H]2c1ccc(OCCO)cc1 1.64
COC(=O)[C@@]1(Cc2ccc(OC)cc2)[C@H]2c3cc(C(=O)N(C)C)n(Cc4ccc(OC(F)(F)F)cc4)c3C[C@H]2CN1C(=O)c1ccccc1 0.569
CCCCCN1CC=CC23O[C@@H]4C=CCCOC(=O)C4[C@H]2C(=O)N(CCCCCCO)[C@@H]3C1=O (stereo not given in full) 0.407
COCCOC(=O)N1C(=O)[C@@]2(c3cc(C#CC4=CCCCC4)ccc31)[C@H](c1ccccc1OCCO)N1[C@H](c3ccccc3)[C@H](c3ccccc3)OC(=O)[C@H]1[C@@H]2C(=O)N1CCN(c2ncccn2)CC1 -0.492
NC(=O)[C@@]1(Cc2ccccc2)COC(c2ccc(OCCCO)cc2)=N1 -0.0697
N#Cc1ccc(NN2C(C(O)c3ccc(Br)cc3)C=CC3C(=O)N(c4ccccc4)C(=O)C32)cc1 (stereo not given) -0.348
CCOC(=O)C[C@H]1[C@H](OC(=O)c2ccccc2-c2ccccc2)[C@@H](NC(=O)c2ccc3ccccc3c2)c2cc(OCCCO)ccc2N1C(=O)c1ccccc1 0.23
O=C1NC(=O)C2C1C=CC(C(O)c1ccco1)N2Nc1ccc(Cl)cc1Cl (stereo not given) 1.2
C=CCOC(=O)[C@@]1(Cc2ccccc2)C[C@H]2CO[C@H](c3ccc(OC)cc3)N2C1=O 0.0894
COCCCNC(=O)[C@@H]1c2ccccc2C(=O)N(C(C)C)[C@H]1c1ccc(CO)cc1 0.206
COC(=O)C1=CC(CCCO)=CC(c2cccs2)N(Cc2cccc(OC(F)(F)F)c2)C=C1C(=O)OC (stereo not given) 0.842
[N-]=[N+]=Nc1ccccc1C[C@]1(C(=O)NCC(O)CO)COC(c2ccc(OCCCO)cc2)=N1 (stereo not given in full) 1.06
COc1cccc(C)c1NC(=O)O[C@H]1[C@H](OC(=O)Nc2ccc3c(c2)OCO3)[C@@H](OC(=O)Nc2ccc3c(c2)OCO3)[C@@H](OC)O[C@@H]1CO 0.349
CCCCCCCCCCC(O)C1C=CC2C(=O)N(c3ccccc3)C(=O)C2N1Nc1ccc(C#N)cc1 (stereo not given) 2.3
Cc1ccc(F)cc1S(=O)(=O)N[C@@H]1CCN(Cc2ccc(Br)cc2)C1 0.55
C=CC[C@]1(C(=O)N2CCCCC2)N=C(c2ccc(OCCCO)cc2)O[C@H]1c1ccccc1CN=[N+]=[N-] 1.08
COCC(=C=CC[C@H](O)c1ccc(CO)o1)CCO -0.159
O=C(c1ccccc1)N1C(=O)[C@]2(Cc3ccccc31)N=C(c1ccc(OCCCO)cc1)O[C@@H]2c1ccccc1 1.35
C[N+](C)(C)CCCCCCNC(=O)[C@@H]1C[C@@H]2C(=O)N3CCC[C@H]3C(=O)N2[C@@H]1c1ccc(O)cc1 -0.117
C=CCC(OC(C)=O)[C@@H]1[C@@H](N(Cc2ccc(-c3ccccc3)cc2)C(=O)c2ccc(-c3ccccc3)cc2)c2cc(OCCCO)ccc2N1C(=O)c1ccc2ccccc2c1 (stereo not given in full) -0.0602
CCOC(=O)C1=C[C@@H](C(C)(C)C)N(S(=O)(=O)c2ccc(C)cc2)[C@H]1c1cccc2ccccc12 0.193
O=C1CS(=O)(=O)C(c2cccc([N+](=O)[O-])c2)N1c1ccccc1 (stereo not given) -1.68
COC(=O)[C@@]1(Cc2ccc(F)cc2)[C@H]2c3cc(C(=O)N4CCCC4)n(CCc4c[nH]c5ccccc45)c3C[C@H]2CN1C(=O)c1ccccc1 1.06
COc1ccc(CCNC(=O)[C@@]2(c3ccc([N+](=O)[O-])cc3)CC(=O)N(C3CCCCC3)[C@@H]2c2ccc(CO)cc2)cc1 -0.383
O=C(O)[C@@H]1[C@@H]2C(=O)N(c3ccccc3)C(=O)[C@@H]2C[C@@H]1Sc1ccccc1 0.631
C=CC[C@@H](OC(=O)Nc1ccc(SC)cc1)c1ccc(O)c(F)c1 1.04
COCCOC(=O)N1C(=O)[C@@]2(c3cc(C#CC4=CCCCC4)ccc31)[C@H](C(=O)Nc1nc3ccccc3s1)[C@H]1C(=O)O[C@H](c3ccccc3)[C@H](c3ccccc3)N1[C@@H]2c1ccc(O)cc1 1.2
CC(C)C[C@@H]1NC(=O)[C@@H]2C[C@H](C(=O)NCCCCCCN)[C@H](c3cccc(OCCO)c3)N2C1=O 0.227
COCCOC(=O)N1C(=O)[C@@]2(c3cc(C#CCNC(N)=O)ccc31)[C@H](C(N)=O)[C@H]1C(=O)O[C@H](c3ccccc3)[C@H](c3ccccc3)N1[C@@H]2c1ccccc1OCCO 0.269
